This is a sample that favours compounds with a hit; in the whole collection about 3% have one here.
KCNH2 WT inh = qHTS for Inhibitors of KCHN2 3.1: Wildtype qHTS; U2OS, BacMam KCNH2, thallium flux FluxOr; active compounds read low; Voltage-gated inwardly rectifying potassium channel KCNH2 (Homo sapiens), Q12809; 340,000 compounds, 0.37% hits; activity change, % at 1.84 µM;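 active = maximum activity change below -70%; inconclusive = maximum activity change between -70% and -50%; inactive = maximum activity change above -50%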; note: % is set by controls: 0 for no effect and ±100 for the full control effect
Target sequence (Q12809 whole entry, looked up): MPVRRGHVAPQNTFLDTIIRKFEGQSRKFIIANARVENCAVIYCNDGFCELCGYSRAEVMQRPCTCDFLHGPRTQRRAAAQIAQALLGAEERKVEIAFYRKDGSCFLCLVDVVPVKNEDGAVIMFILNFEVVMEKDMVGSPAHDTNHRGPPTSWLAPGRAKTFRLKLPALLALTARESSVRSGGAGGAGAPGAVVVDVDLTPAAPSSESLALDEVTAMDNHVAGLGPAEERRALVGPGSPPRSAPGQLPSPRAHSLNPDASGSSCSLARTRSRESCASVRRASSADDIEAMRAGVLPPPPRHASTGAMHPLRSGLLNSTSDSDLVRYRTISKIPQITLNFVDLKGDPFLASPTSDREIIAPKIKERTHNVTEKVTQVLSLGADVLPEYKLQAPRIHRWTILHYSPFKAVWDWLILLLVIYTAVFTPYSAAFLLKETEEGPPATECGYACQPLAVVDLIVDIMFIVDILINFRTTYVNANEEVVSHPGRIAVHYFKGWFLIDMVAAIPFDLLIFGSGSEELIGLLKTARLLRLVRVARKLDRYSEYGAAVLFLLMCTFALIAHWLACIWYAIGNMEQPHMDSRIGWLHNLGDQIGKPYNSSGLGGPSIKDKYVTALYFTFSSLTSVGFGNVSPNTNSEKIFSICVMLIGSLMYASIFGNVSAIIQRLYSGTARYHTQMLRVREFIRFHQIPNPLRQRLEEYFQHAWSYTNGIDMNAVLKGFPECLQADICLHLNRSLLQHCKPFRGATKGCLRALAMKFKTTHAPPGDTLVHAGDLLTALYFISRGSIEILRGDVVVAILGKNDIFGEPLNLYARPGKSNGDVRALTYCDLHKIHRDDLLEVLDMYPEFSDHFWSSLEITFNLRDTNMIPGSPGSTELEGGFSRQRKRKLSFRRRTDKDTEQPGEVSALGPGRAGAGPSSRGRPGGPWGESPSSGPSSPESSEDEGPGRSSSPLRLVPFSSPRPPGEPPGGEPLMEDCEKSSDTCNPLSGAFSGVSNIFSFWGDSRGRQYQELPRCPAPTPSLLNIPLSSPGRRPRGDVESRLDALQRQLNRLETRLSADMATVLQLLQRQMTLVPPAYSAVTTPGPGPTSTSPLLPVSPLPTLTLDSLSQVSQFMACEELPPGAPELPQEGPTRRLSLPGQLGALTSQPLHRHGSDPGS
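U2OS cells were transduced with wild-type KCNH2 virus (2.03 x 10^8 / mL) for 4 h at room temperature, then cultured overnight at 37 C. Thallium flux was read with FluxOr dye. Rate constants were normalized to DMSO controls.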
Chronic BCR inh = qHTS Assay to Find Inhibitors of Chronic Active B-Cell Receptor Signaling; ABC-DLBCL IkBa-CBG/CBR reporter, luminescence ratio, 4 h; Potency, µM (titrated, usually from 46.1 µM), for the others: at the highest dose activity change, negative = inhibition, actives largely listed as inhibitors; 340,000 compounds, 0.05% hits; active = well fitted inhibition curve with a large enough effect in the signal ratio, with a control signal flat, not every such curve was filed as active; inconclusive = small, poorly fitted or top-dose-only effect, or effect the other way, or a change in a side signal; the % refers to the signal ratio;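 note: potency is the fitted concentration of half-maximal effect; plate controls were basal doxycycline-induced cells for no effect and cells given 10 µM MG132 for full effect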
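Cell line TMD8 (human ABC DLBCL), stably expressing tet-inducible CBG68-IkBa fusion and CBR; IMDM/0.5% FBS; cpd up to 46 uM; dox induction, 4 h, 37C/5% CO2; dual luminescence; green/red ratio; MG132 control.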
LDHA inh = qHTS assay for inhibitors of human lactate dehydrogenase; L-lactate dehydrogenase A chain (Homo sapiens), P00338; purified LDHA, NADH/diaphorase-resazurin fluorescence; active compounds read low; activity change, % (values are at about 110 or 230 µM); 480,000 compounds, 0.15% hits; AID 1347041, 2019; in the data active = activity change below about -30%; inconclusive = mostly about -25% to -30%;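 note: plate controls were DMSO wells for no effect and wells without enzyme for full effect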
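LDH5 2 nM; NADH 0.06 mM, pyruvate 0.2 mM; 200 mM Tris pH 7.4, EDTA, Tween-20; 5 min RT. Detection: diaphorase 0.133 mg/mL + resazurin 37 µM, fluorescence ex540/em590 at 0 and 20 min; normalized to enzyme-free and DMSO wells.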
KCNH2 3.1 block = qHTS for Inhibitors of KCHN2 3.1: Mutant qHTS | U2OS KCNH2 3.1, thallium flux FluxOr; active compounds read low | activity change, % (tested at about 1.8 µM) | 340,000 compounds, 0.95% hits | AID 720553, 2013;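 active = maximum activity change below -70%; inconclusive = maximum activity change from -70% to -50%; inactive = maximum activity change above -50%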;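 note: thallium influx rate constant from kinetic fluorescence after stimulation buffer; % is set by controls: 0 for no effect and ±100 for the full control effect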
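Channel expression came from 3.1 mutant virus (1.77 x 10^8 /mL) applied to suspended U2OS cells for 4 h. Flux was tracked with FluxOr dye plus Red40 quencher, and kinetic rate constants normalized to controls.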
12-LOX inh = Primary qHTS assay for inhibitors of human arachidonate 12S-lipoxygenase (ALOX12): Round 2. Potency, µM (series often up to 108 µM), for inactives: at the highest dose activity change, negative = inhibition, hits mostly inhibitors. Polyunsaturated fatty acid lipoxygenase ALOX12 (Homo sapiens), P18054. AID 1671190, 2021. 580,000 compounds, 1.1% hits. purified 12hLO, xylenol orange hydroperoxide absorbance; active = well fitted inhibition curve with a large enough effect; inconclusive = small, poorly fitted or top-dose-only effect, or another doubt; inactive = no such curve, though single readings can be large or run the other way; note: potency is the fitted concentration of half-maximal effect; % is set by controls: 0 for no effect and ±100 for the full control effect
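Purified human 12hLO at 150 nM in 25 mM Hepes, 0.01% Triton X-100, pH 7.0, preincubated 15 min at room temperature with compound. Reaction started with 40 uM arachidonic acid, 30 min at room temperature. Hydroperoxide measured by Fe-xylenol orange, 573/405 nm absorbance ratio.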
ClpP mod = qHTS Assay for Activators of ClpP. 340,000 compounds, 1.9% hits. ATP-dependent Clp protease proteolytic subunit (Bacillus subtilis (strain 168)), P80244. Potency, µM (doses to about 57.5 µM), for inactives: at the top dose activity change, negative = active. purified B. subtilis ClpP, FRET peptide cleavage, 20 min; active = well fitted falling curve with a large enough effect; inconclusive = small, poorly fitted or top-dose-only effect; inactive = no such curve, though single readings can be large or run the other way; note: potency is the fitted concentration of half-maximal effect; the source files actives as falling curves though it sought activators and does not explain the sign; nearly all actives have a fitted effect of over 65% in size
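Purified B. subtilis ClpP, 10 microg/mL final in Tris/HCl pH8 with KCl, BSA, glycerol and Tween-20, cleaved an Abz/nitrotyrosine-quenched decapeptide. Fluorescence (ex 320, em 430) was read at 0 and 20 min at room temperature. Delta was normalized to 5.8 microM ADEP and DMSO/no-enzyme controls.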
An asterisk follows results filed as active.

Results for O=C(O)CCNc1c(-c2ccc(F)cc2)nc2cnccn12 ?
12-LOX inh: 35.5µM*

Results for Cc1cc(C)c(C(N)C(=O)O)cc1C (stereo not given) ?
LDHA inh: 1.7; 12-LOX inh: 45.4%

How did Cc1cc(C)n2cc(CSc3nnnn3C)nc2n1 do in these assays?
KCNH2 WT inh: 3.8; Chronic BCR inh: -12.6%; LDHA inh: -2.0; KCNH2 3.1 block: 3.4; 12-LOX inh: 170.5%; ClpP mod: 25.1µM*

How did Cc1ccc(-c2n[nH]c(=S)n2/N=C/c2cccn2C)cc1 do in these assays?
KCNH2 WT inh: 3.8; Chronic BCR inh: 13.9%; LDHA inh: -1.4; KCNH2 3.1 block: 2.6; 12-LOX inh: 25.1µM*; ClpP mod: -1.2%

What do the screens show for `O=C(NC(=S)NCCN1CCOCC1)c1ccccc1Br`?
KCNH2 WT inh: -11.8; Chronic BCR inh: 0.6%; LDHA inh: -6.3; KCNH2 3.1 block: 7.0; 12-LOX inh: 2.0%; ClpP mod: 25.1µM*

What do the screens show for `COc1ccc(CN(C(=O)c2ccco2)c2ccc(CC(=O)NCc3ccccc3)cc2)cc1`?
12-LOX inh: -10.2%

Results for COc1ccc(C(NC(=O)Cn2c(=O)c3c(ncn3C)n(C)c2=O)C(C)C)cc1 (stereo not given) ?
LDHA inh: 3.1; 12-LOX inh: inconclusive

Results for CC1CC(C)C[N+](=C2C=C(N3CCCC3)CC(C)(C)C2)C1 (stereo not given) ?
KCNH2 WT inh: 9.9; Chronic BCR inh: 4.1%; LDHA inh: -99.2*; KCNH2 3.1 block: -4.1; 12-LOX inh: 9.7%; ClpP mod: -4.6%

Results for O=C(NCCCN1CCOCC1)c1cc(-c2ccc(F)cc2)nc2ccccc12 ?
KCNH2 WT inh: 1.9; Chronic BCR inh: -23.5%; LDHA inh: -3.1; KCNH2 3.1 block: -1.4; 12-LOX inh: 4.8%; ClpP mod: 4.6%

How did CCc1cccc(CC)c1NC(=O)c1ccc(CSc2ccc(C)cc2)cc1 do in these assays?
LDHA inh: 2.7; 12-LOX inh: inconclusive

How did COc1cc(/C=C2\C(=O)ON=C2c2ccccc2)cc(OC)c1OC do in these assays?
KCNH2 WT inh: -2.5; Chronic BCR inh: 9.1%; LDHA inh: -35.5*; KCNH2 3.1 block: 12.9; 12-LOX inh: inconclusive; ClpP mod: -1.2%

Results for COc1ccc(Nc2ccc3nnc(-c4ccccc4Cl)n3n2)cc1 ?
LDHA inh: -7.2; 12-LOX inh: inconclusive

What do the screens show for `O=C(C(=O)N1CCN(C(=O)c2cc3ccccc3[nH]2)CC1)N1CCCC1`?
LDHA inh: 1.3; 12-LOX inh: 23.0%

What do the screens show for `COc1ccc(-c2cnnc(N/N=C/c3ccc(-c4ccc([N+](=O)[O-])cc4)o3)n2)cc1`?
KCNH2 WT inh: -10.9; Chronic BCR inh: -4.1%; LDHA inh: -5.5; KCNH2 3.1 block: -148.6*; 12-LOX inh: -15.9%; ClpP mod: 0.7%

What do the screens show for `CCN1/C(=C/c2ccc3ccccc3[n+]2CCCS(=O)(=O)[O-])C=Cc2cc(C)ccc21`?
KCNH2 WT inh: 4.4; Chronic BCR inh: inconclusive; LDHA inh: inconclusive; KCNH2 3.1 block: -15.8; 12-LOX inh: 44.7µM*

How did CCCCCCNC(=O)c1cc(-c2ccco2)nc2ccccc12 do in these assays?
KCNH2 WT inh: -0.7; Chronic BCR inh: inconclusive; LDHA inh: -1.3; KCNH2 3.1 block: 1.9; 12-LOX inh: inconclusive; ClpP mod: inconclusive

Screening data (PubChem BioAssay)
